From PubChem BioAssay
TTR transcr act – activators of transthyretin transcription | SH-SY5Y TTR promoter Gaussia luciferase, luminescence; 100% = recombinant luciferase protein wells | activation, % at 16.7 µM | hit rate 1.3% among 92,000;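 active = activation above the mean of all tested compounds plus 3 SD, cut at about 9.5% in these data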;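 note: cells exposed to compounds for one day before reading; 0% = median of all test compound wells on the plate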
TTR inh HuH7 – decreases TTR transcription in HuH7 cells in activator counter-screen. shares compounds with TTR transcr act. HuH7 TTR promoter-Gaussia luciferase reporter, luminescence. inhibition, % at 16.7 µM. hit rate 4% among 1,100. AID 1117279;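 active = average inhibition above the solvent-only control wells' mean plus 3 SD, cut at about 15% in these data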;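 note: 0% = cells with DMSO only and 100% = cells with inhibitor control FD; inhibitors lower well luminescence so higher value means more inhibition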
TTR act confirm – confirmation of human transthyretin transcription activators; shares compounds with TTR transcr act; SHSY5Y TTR promoter Gaussia luciferase, luminescence; 100% = purified Lucia enzyme wells, no cells; activation, % at 16.7 µM; 1,100 tested, under 10 active; AID 1117280;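 active = mean activation above a set limit taken from the earlier primary screen, cut at about 11% in these data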;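 note: 0% = DMSO-treated cells and 100% = recombinant Lucia luciferase without cells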
Starred values were filed as active, the others as inactive. This excerpt belongs to a sample that is enriched for hits.

SMILES	TTR transcr act	others
CN(C)C=Nc1nonc1-c1ncn[nH]1	0.0
CC(C)N1CCCCC(NC(=O)COCc2ccccc2)C1=O (stereo unspecified)	-0.4
C#CCOCCOCCOCCNc1nc(N2CCN(C(=O)[C@H](CCCN=C(N)N)n3cc(C(N)[C@@H](C)CC)nn3)CC2)nc(N2CCN(C(=O)[C@H](CCCCN)n3cc([C@@H](N)CC(N)=O)nn3)CC2)n1 (stereo partly specified)	-1.6
CC(Cc1ccccc1)N(C)C(=O)CN1C(=O)c2ccccc2C1=O (stereo unspecified)	-0.3
CN=C1S/C(=C/c2cc(C)n(-c3cc(C)ccc3OC)c2C)C(=O)N1C	-1.6
CN1C(=O)C(=O)N2C(=C[C@]3(c4c[nH]c5ccccc45)c4ccccc4N[C@H]23)C1=O	0.9
CS(=O)(=O)N1CCC(C(=O)Nc2cccc(C(F)(F)F)c2)CC1	-0.2
O=C(Nc1ccccc1F)O[C@@H]1CC[C@@]23CCCN2C(=O)CCC[C@H]3C1	-1.0
CCOC(=O)c1cnc2c(-c3ccccc3)cnn2c1C	12.6*	TTR inh HuH7=-2.5;TTR act confirm=4.5
C[C@H]1CCCN1c1ccc2c(c1)O[C@H]1CCN(C1)S2(=O)=O	-1.4
Cc1ccc(-c2nc3cc(C)c(Br)c(C)n3c2CC2CCCCC2)cc1	9.8*	TTR inh HuH7=-9.2;TTR act confirm=-0.2
CCCc1cc(=O)[nH]c(Nc2ccc(O)cc2)n1	18.7*	TTR inh HuH7=0.1;TTR act confirm=0.9
CN(C)C=Nc1c(Br)cc(Br)c2nonc12	-0.8
Nc1c(C(=O)N2CCN(c3ccccc3)CC2)nnn1Cc1ccc(Cl)cc1	-1.2
Cc1nc2ccccn2c1C(O)(c1ccccc1)c1ccccc1	-1.7
O=c1c2c3c(sc2n(CCN2CCOCC2)c(=O)n1C1CCCCC1)CCCCC3	0.9
CCC[C@H]1[C@@H](N(C)Cc2cccs2)CC[C@@]23CCCN2C(=O)CCC[C@@H]13	0.0
COC(=O)c1cc(-c2ccc(C)cc2)c(=O)n2c1CCC2	0.5
COc1ccccc1CNC(=O)N1CCN(S(=O)(=O)c2ccc(Cl)cc2)CC1	37.6*	TTR inh HuH7=-13.6;TTR act confirm=0.4
O=C(NCCc1c[nH]c2ccccc12)OCc1cn(Cc2cccc(F)c2F)nn1	8.7
COc1ccc(C2Nc3ccccc3C(=O)N2Cc2ccccc2)cc1COc1ccc(NC(C)=O)cc1 (stereo unspecified)	-3.0
CCN(CC)CCCNC(=S)N(Cc1ccco1)Cc1cc2cc3c(cc2[nH]c1=O)OCCO3	1.2
COc1ccc(CNC(=S)N/N=C/c2ccncc2)cc1	0.5
O=C1CCC(CNc2ccccc2)N1c1ccccc1 (stereo unspecified)	0.8
Cc1[nH]c(=O)[nH]c(=O)c1/C=N/NC(=O)[C@H](CC(C)C)NC(=O)OC(C)(C)C	-0.7
SMILES	TTR transcr act	others
O=C(NCCc1ccccc1)c1cc(S(=O)(=O)N2CCCCC2)c[nH]1	14.7*	TTR inh HuH7=-2.0;TTR act confirm=-1.3
CCOC(=O)c1sc(N(Cc2ccccc2)C(=O)CCl)nc1C	-1.3
C[C@H]1[C@H](NC(=O)c2ccc(C(F)(F)F)cc2)CC[C@@]23CCCN2C(=O)CCC[C@@H]13	0.7
Cc1cccc(C)c1NC(=O)CN(C)C(=O)c1cccc(S(=O)(=O)N2CCN(C)CC2)c1	15.2*	TTR inh HuH7=-7.5;TTR act confirm=-0.7
CC(=O)NCC(=O)N(Cc1ccco1)C1(C(=O)NC2CCCCC2)CCCCC1	3.8
Cc1cc(C)n(C(=O)CNC(=O)C(c2ccccc2)c2ccccc2)n1	-1.4
O=C(NCCc1ccccc1)OCc1cn(-c2ccc(F)c(F)c2)nn1	-0.3
COC(=O)CC1CCc2cc(C)cc(C(=O)CC(C)C)c2O1 (stereo unspecified)	-0.5
COc1cccc(CN2CCN(S(=O)(=O)c3ccccc3)CC2)c1OC	8.1
C[C@H](NC(=O)[C@H]1N2C(=O)c3ccccc3C2SC1(C)C)C(=O)N1CCCCC1 (stereo partly specified)	4.5
O=C(CSc1ncnc2nc[nH]c12)c1ccc2ccccc2c1	-4.0
Cc1noc(NS(=O)(=O)c2ccc(NC(=O)c3ccc(F)cc3)cc2)c1C	-2.0
Cc1csc(NC(=O)CSc2nnc(-c3ccc(Cl)cc3)n2N)n1	44.4*	TTR inh HuH7=-33.8;TTR act confirm=0.3
COC(=O)c1cc(NCc2ccccc2F)ccc1N1CCOCC1	10.4*	TTR inh HuH7=-9.3;TTR act confirm=-1.1
Cn1nc(CC(=O)NC2CCCCC2)c2ccccc2c1=O	10.1*	TTR inh HuH7=0.4;TTR act confirm=-0.9
CN1CC(=O)N2[C@@H](C[C@]3(c4c[nH]c5ccccc45)c4ccccc4N(S(=O)(=O)c4ccccc4)[C@H]23)C1=O	0.1
